# These entries were drawn from the full list.
# aSyn 5UTR act: Activators working through SNCA 5'UTR binding (MLPCN); AID 1814; activity score, % (tested at 7.5 µM), hits read low; alpha-synuclein 5'UTR reporter, activators screen; actives 7.1% (n = 300,000); in the data active = activity score below about -60%
# A number is an active result; - = inactive.
SMILES,aSyn 5UTR act
Fc1ccc(-c2nnc(-c3ccc(F)cc3)o2)cc1,-185.4
O=C(Nc1ccccc1)c1ccc(OC(=O)c2cc3ccccc3o2)cc1,-84
CC(=O)Nc1ccccc1NC(=O)C/C(C)=N/NC(=O)c1ccccn1,-113.5
O=C(O)c1ccc(N/N=C/C=C/c2ccccc2[N+](=O)[O-])cc1,-127
CC(=O)c1c(C)nc(Nc2nc3ccccc3s2)nc1C,-83
Cc1cc(C)nc(Nc2nc3ccccc3s2)n1,-177
CCOc1ccc(/C=C/C(=O)C(C(N)=O)=C2SCCS2)cc1,-162
Nc1ccc(-c2cc(N)n(-c3ccccc3)n2)cc1,-103.9
CS(=O)(=O)Nc1cccc(C2=NN(S(C)(=O)=O)C(c3ccc4c(c3)OCO4)C2)c1 (stereo not given),-86
Cc1ccc(NC(=O)c2ccccc2NC(=O)c2cccs2)cc1,-80
Oc1csc(Cc2nc(-c3ccccc3F)cs2)n1,-169.0
Cc1ccc2nc(CSc3nc(C)cc(C)c3C#N)[nH]c2c1,-69.7
Cc1ccc2[nH]c(C)c(/C=N/Nc3nc4ccccc4s3)c2c1,-140
Cc1ccc(-c2noc(COc3ccccc3C)n2)cc1,-86
COc1ccc(NC(=O)c2cccc(OC(F)F)c2)cc1Cl,-196.7
Nc1cc2ccncc2c2ccccc12,-71
O=C(NCCc1cccc(Cl)c1)c1cccs1,-115
O=C(NC1CC1)c1c(O)c2ccccc2[nH]c1=O,-68
Cc1ccc(C(=O)Nc2cnc3sc(C)nn3c2=O)cc1,-100
O=C(N/N=C/c1ccc2ccccc2c1)c1ccc(COc2ccc3c(c2)CCC3)o1,-72.3
CCCSc1nnc(-c2ccccc2N)c(=O)[nH]1,-70
O=C(Nc1ccc(CN2CCOCC2)cc1)c1ccccc1F,-75.8
Cc1cc(O)ccc1Nc1nc(-c2cccs2)cs1,-101.4
O=C(c1cc(COc2ccc(F)cc2Cl)on1)N1CCCCCC1,-116
COc1cccc2cc(C(=O)c3ccccc3)oc12,-132
SMILES,aSyn 5UTR act
COCCn1c(C)cc(C(=O)COC(=O)c2cncc(Br)c2)c1C,-121
COc1cc2ccccc2cc1C(=O)Nc1ccc(CN2CCOCC2)cc1,-112.2
O=C(CCS(=O)(=O)c1cccs1)NC1CCCCCC1,-138.6
CCn1nnc(NC(=O)c2cccc(-c3cc4ccccc4oc3=O)c2)n1,-105
COc1ccc(OC)c2nc(-c3cccnc3)ccc12,-67
c1ccc(OCCSc2nnnn2C2CCCCC2)cc1,-122
C=CCc1ccc(OCc2ccc(C(=O)O)o2)c(OC)c1,-120.7
NS(=O)(=O)c1cc2c(cc1Cl)NC(C1C[C@H]3C=C[C@@H]1C3)NS2(=O)=O (stereo not given in full),-79.7
CC(=O)c1cccc(NC(=S)NC(=O)CC(C)(C)C)c1,-134
O=C(Nc1ncccc1O)c1ccc2c(c1)OCO2,-207
CCC(CC)C(=O)Nc1cccc(C(=O)NCCc2ccccc2)c1,-64
COC(=O)c1ccc(NC(=O)Nc2ccc(F)cc2F)cc1,-111
Oc1ccc(-c2csc(-c3cccnc3)n2)cc1O,-96
CC(CC(=O)Nc1ccc2c(c1)OCO2)c1ccccc1 (stereo not given),-92
Clc1ccc(/C=N/N2CCCCC2)cc1,-102.6
O=C(COc1ccc(Br)cc1)Nc1ccc(-c2nnc(-c3ccco3)o2)cc1,-80
O=C1C(Cl)=C(Nc2ccc3cn[nH]c3c2)C(=O)c2ccccc21,-
CCOC(=O)c1ccc(Nc2ncccc2[N+](=O)[O-])cc1,-218
Cc1cnc(NC(=O)C2COc3ccccc3O2)s1 (stereo not given),-
COc1cc2c(cc1NC(=O)c1ccncc1)oc1ccccc12,-131.9
C/C(CC(=O)NCc1ccccc1Cl)=N/NC(=O)c1ccccn1,-115.9
COc1ccc(/C=N/NC(=O)c2[nH]c3ccc(Br)cc3c2-c2ccccc2)cc1,-
CCOC(=O)c1c(C)c(C(=O)Nc2ccc(N(C)C)cc2)c(C)n1CC,-82
O=C(CN1C(=O)c2ccccc2S1(=O)=O)c1ccc(Cl)cc1Cl,-
COc1ccccc1NC(=O)c1cnc2n(c1=O)CCS2,-133
SMILES,aSyn 5UTR act
COc1cccc(C(=O)Oc2c(Br)cc(Br)cc2/C=N/NC(=O)c2cc(C)[nH]n2)c1,-
O=C(Nc1cccc(-c2cnc3ccccc3n2)c1)c1ccco1,-80.0
CC(=O)Nc1ccc(Oc2nc(-c3ccccn3)nc3ccccc23)cc1,-115
CC(=O)Nc1nc2ccccc2n1Cc1ccc(Cl)cc1,-
Cc1cccc(C)c1OCc1cc(C(=O)N2CC3C[C@@H]4CC2C[C@H](C3)C4)no1,-117
O=C(Nc1ccccc1F)Nc1ccccc1Br,-106.1
CCCc1noc(-c2ccc(-c3ccccc3)cc2)n1,-112
COc1ccc(N2Cc3ccc(OC)c(OC)c3C2=O)cc1,-224
Cc1ccc(NC(=S)NC(=O)C2CCC2)cc1C,-95
O=C(COc1ccc2c(c1)OCO2)Nc1ccccc1C(F)(F)F,-114
CCOc1ccc(-c2nc(C#N)c(NC3CC3)o2)cc1,-95
CCOC(=O)C1CCCCN1C(=O)CCc1nnc(-c2ccc3c(c2)OCO3)o1 (stereo not given),-65
COc1ccc(C(=O)N/N=C/c2sc3ccccc3c2O)cc1,-
CCc1c(C(=O)Nc2ccc(C)c(C)c2)[nH]c(C)c1C(C)=O,-146
CC(=O)c1c(C)[nH]c(C(=O)NCCC2=CCCCC2)c1C,-156
CCC[C@H](CN[C@@H](CNC)[C@H](C)CC)NCCc1cc(C(F)(F)F)cc(C(F)(F)F)c1,-
CCCCN1CCc2c1nc1ccc(Br)cc1c2N,-65.2
O=C(Nc1ccc2c(c1)CCC2)Nc1ccc2c(c1)OCO2,-111
Cc1ccc2nc(NC(=O)CCCC(=O)O)sc2c1,-
CC(=O)c1ccc(Nc2ncnc3c2oc2ccccc23)cc1,-90
CCOc1ccc(Nc2ccc([N+](=O)[O-])c3nonc23)cc1,-123
CCC(=O)Nc1cccc(C(=O)/C=C/c2ccccc2)c1,-208
O=C(Nc1ccccn1)C1COc2ccccc2O1 (stereo not given),-176.8
COc1cccc(/C=N/n2cnc3ccccc32)c1OC,-191
CCC(C)c1ccc2oc(-c3ccc(NC(=O)Cn4cnc5c(=O)n(C)c(=O)n(C)c54)cc3)nc2c1 (stereo not given),-114
SMILES,aSyn 5UTR act
CCc1ccc(N2CSC3=C(C#N)C(c4cccs4)CC(=O)N3C2)cc1 (stereo not given),-94
O=C(Nc1cccc(NC(=O)c2ccc(-c3ccc(Br)cc3)o2)c1)c1ccco1,-95
O=C(Cc1ccccc1)Nc1ccc(N2CCOCC2)cc1,-73
Oc1[nH]c2ccccc2c1N=Nc1ccc(F)cc1,-171
Cn1cc(C(=O)N/N=C/C(Br)=C\c2ccccc2)ccc1=O,-83.0
O=C(Nc1ccccc1)C1=C[C@H](c2ccc3c(c2)OCO3)C[C@H](OCCCCO)O1,-89.0
Cc1cc(C(=O)NCCc2ccccc2)ccc1[N+](=O)[O-],-116
Cc1ccc(OCC(=O)c2ccc3c(c2)CCCC3)cc1C,-84.0
Nc1ccc(C(=O)OCC(=O)N2CCOCC2)cc1[N+](=O)[O-],-71
COc1ccc2nc(NC(=O)Nc3cccc4ccccc34)sc2c1,-103
Cc1ccc(-c2nc(C=Nc3ccccc3)c(O)o2)cc1,-102
CCCCCN=C(N)N/N=C/c1c[nH]c2ccc(OC)cc12,-
O=C(CSc1nc2ccccc2[nH]1)c1ccccc1F,-162
Clc1ccc(-c2nnc(-c3ccco3)o2)cc1,-203
Cc1cccc(C(=O)NC2=NCCS2)c1,-56

# Screening data from PubChem BioAssay.
